The values below come from PubChem BioAssay (NCATS).

The nature of assay [1]: Immunotoxin (SS1P) sensitization/mitigation study. Vehicle arm (DMEM) (AID 1159513). Also: potency is read from the fitted curve at half-maximal effect.
The nature of assay [2]: qHTS Assay for Identifying Gametocytocidal Compounds (AID 743244; active = well fitted curve in the direction sought with a large enough effect; an effect the other way counts as inactive or inconclusive; also: potency is read from the fitted curve at half-maximal effect;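 as to max response: % is scaled to controls: 0 for no effect and ±100 for the full control effect; actives lower the fluorescent signal which means gametocytes are killed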). The conditions noted are these: P. falciparum 3D7 stage III-V gametocytes, alamarBlue, 72 h; max response: stronger effect = lower value. A digest of the protocol:
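Stage III-V P. falciparum 3D7 gametocytes, 20,000 per well, were exposed to compounds for 72 h at 37C, 5% CO2. AlamarBlue was then added for 24 h and viability was read as fluorescence at Ex 525/Em 598 nm.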
(In general: In qHTS, concentration-response curves come from the screen itself.)

Assay [3] can be described thus: qHTS profiling for inhibitors of Plasmodium falciparum (3D7) proliferation (AID 743322).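 Also: infected erythrocytes exposed to compound for 72 h before lysis; 100% = DMSO vehicle wells and 0% = 0.29 µM artemisinin.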 The note with it: P. falciparum 3D7 proliferation; at 28.7 µM (top of the series) unless noted. A digest of the protocol:
(§1)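 Erythrocytes infected with P. falciparum (0.3% parasitemia, 2.5% hematocrit) incubated with compounds 72 h at 37 C, 5% CO2. Lysis with saponin/Triton buffer containing SYBR Green I, overnight at room temperature in the dark; DNA fluorescence (485/535 nm) normalised to 0.29 uM artemisinin and DMSO.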

A short description of assay [4]: qHTS profiling for inhibitors of Plasmodium falciparum (DD2) proliferation (AID 743323). The conditions noted are these: lower = more inhibition; at 28.7 µM (top of the series) unless noted. The gist of the method: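 1536-well qHTS; infected RBCs 0.3% parasitemia/2.5% Hct final; cpd 72 h 37 C 5% CO2; lysis buffer + SYBR Green I, o/n RT dark; FI 485/535; norm. to 0.29 uM artemisinin and DMSO, plate-stack corrected.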

The nature of assay [5]: qHTS profiling for inhibitors of Plasmodium falciparum (HB3) proliferation (AID 743324; active = well fitted curve in the direction sought with a large enough effect; an effect the other way counts as inactive or inconclusive;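 also: 100% = DMSO vehicle wells and 0% = artemisinin-treated control wells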). The note with it: Plasmodium falciparum HB3 blood-stage proliferation; at 28.7 µM (top of the series) unless noted. A digest of the protocol:
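P. falciparum HB3 grown in erythrocytes (0.3% parasitemia, 2.5% hematocrit final) with compound for 72 h at 37 C, 5% CO2. Parasite DNA detected by SYBR Green after saponin/triton lysis overnight; normalized to 0.29 uM artemisinin and DMSO.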

Assay [6] is described as follows: qHTS profiling of the MIPE4 collection as inhibitors of Plasmodium falciparum (3D7) proliferation (AID 743344).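 Also: scaled between DMSO vehicle wells and 0.29 µM artemisinin as full inhibition.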 The conditions noted are these: P. falciparum 3D7 in erythrocytes, SYBR Green DNA fluorescence, 72 h; at 28.5 µM (top of the series). The gist of the method:
as §1

Assay [7] in a line: qHTS profiling of the MIPE4 collection as inhibitors of Plasmodium falciparum (DD2) proliferation (AID 743345). The conditions noted are these: P. falciparum Dd2 in erythrocytes, SYBR Green DNA, 72 h; at 28.5 µM (top of the series) unless noted. The gist of the method:
as §1

Assay [8] can be described thus: qHTS profiling of the MIPE4 collection as inhibitors of Plasmodium falciparum (HB3) proliferation (AID 743347).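 Also: plate controls were DMSO vehicle wells for no effect and artemisinin wells for full effect.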 The conditions noted are these: P. falciparum HB3 in erythrocytes, SYBR Green DNA, 72 h; at 28.5 µM (top of the series). The gist of the method:
as §1

Assay [9] is described as follows: Immunotoxin (HA22) sensitization/mitigation study. Vehicle arm (PBS) (AID 1159510). Also: potency is read from the fitted curve at half-maximal effect.
Assay [10] can be described thus: High-throughput drug toxicity screening in the BPDCN cell line Gen2.2 (AID 1224824).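 Also: cells exposed to compounds for 48 h before reading.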 The note with it: Gen2.2 BPDCN cells; at 45.8 µM (top of the series). The gist of the method:
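Gen2.2, 500 cells/well, phenol red-free RPMI/10% FBS/Pen-Strep; 48 h cpd, 37 °C/5% CO2; CTG lum, 15 min RT. Norm: DMSO = 100%, bortezomib 9.2 uM final = 0%.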

Assay [11] can be described thus: qHTS profiling of the MIPE4 collection as inhibitors of Plasmodium falciparum (DD2) proliferation (Rep 2) (AID 743346). The note with it: P. falciparum Dd2 in erythrocytes, SYBR Green DNA, 72 h; at 28.5 µM (top of the series). The gist of the method:
as §1

Results filed as inconclusive are left out. The source made the active and inactive calls. Unless noted, no rule for the calls is given here.

For the molecule `COc1cc(Nc2ncc3c(n2)-c2ccc(Cl)cc2C(c2c(F)cccc2OC)=NC3)ccc1C(=O)O`, the Potency result in [1] is “inactive”.

As to `COc1cc2c(cc1OC)[C@@H]1C(=O)c3ccc4c(c3O[C@@H]1CO2)C=CC(C)(C)O4`, the Potency in [1] was 4.18 µM (active).

As to `COc1ccc(-c2c(-c3ccc(O)cc3O)n[nH]c2C)cc1`, in assay [1], the Potency was 16.6 µM (active).

As to `Cc1nc(-c2ccc(-c3ccc(C(=O)N4CCc5cc6c(cc54)C4(CCN(C)CC4)CO6)cc3)c(C)c2)no1`, the max response in assay [2] was -4.85% (inactive). In assay [3], the remaining parasite growth % (stronger effect = lower value) came out at 36.2%. Also, the activity, percent of control in assay [4] worked out at 63.3%. Further, in assay [5], the remaining proliferation (% of control), lower = more inhibition came to 17.2%. This molecule showed a parasite growth, % of DMSO control in assay [6] of 76%. Further, in assay [7], the parasite growth remaining, % of DMSO control (lower = more inhibition) was found to be 101%. This molecule also came in with a growth, % of control in assay [8] of 43.5%. Also, the Potency in [9] is 23.5 µM (active); in assay [1], 26.4 µM (active). For the same molecule, the cell viability, % of control (lower = more cytotoxic) in [10] was 163%.

Consider `CC(C)=CCCC(C)=CCCC(C)=CCSc1ccccc1C(=O)O`, for which, in assay [1], the Potency entry was “inactive”.

As to `CC(=O)NCCC(=O)N[C@@H](CCC(N)=O)C(=O)N[C@@H](CO)C(=O)N[C@@H](CCC(N)=O)C(=O)N[C@@H](CCC(N)=O)C(=O)N[C@H](C(=O)N[C@@H](Cc1ccccc1)C(=O)N[C@]1(C)CCCCCCC=CCCC[C@@](C)(C(=O)N[C@@H](CCC(N)=O)C(=O)N[C@@H](CC(N)=O)C(N)=O)NC(=O)[C@H](CC(C)C)NC(=O)[C@H](CC(C)C)NC(=O)[C@@H](CCCNC(=N)N)NC(=O)[C@H](Cc2c[nH]c3ccccc23)NC(=O)[C@H](CC(C)C)NC(=O)[C@H](CC(N)=O)NC1=O)[C@H](C)O`, the Potency entry in assay [1] is “inactive”.

Turning to `CC[C@@H](C(=O)O)C1CC[C@H](C)C([C@@H](C)[C@H](O)[C@H](C)C(=O)[C@H](CC)C2O[C@]3(C=C[C@@H](O)[C@]4(CC[C@@](C)(C5CC[C@](O)(CC)[C@H](C)O5)O4)O3)[C@H](C)C[C@@H]2C)O1` (stereo partly specified), the Potency in assay [2] was 0.0526 µM (active); in assay [9] it was 0.0418 µM (active); in assay [1] it was 20.9 µM (active).

`NC(=O)c1ccc(N(C(N)=O)c2c(F)cccc2F)nc1-c1ccc(F)cc1F`: in assay [1], the Potency entry is “inactive”.

On to `CC(C)[C@]12O[C@H]1[C@@H]1O[C@]13[C@]1(O[C@H]1C[C@H]1C4=C(CC[C@@]13C)C(=O)OC4)[C@@H]2O`, for which the max response in assay [2] was -3.04% (inactive). Moreover, the remaining parasite growth % (stronger effect = lower value) in assay [3] was determined as 103%. Moreover, the activity, percent of control in [4] is 96.4%. The remaining proliferation (% of control), lower = more inhibition in assay [5] was 95.4%. Also, the Potency in assay [9] is 0.0042 µM (active); in assay [1] it was 0.0074 µM (active).

Turning to `CC(C)(Sc1ccc(CCN(CCCCC2CCCCC2)C(=O)NC2CCCCC2)cc1)C(=O)O`, the Potency entry in assay [1] is “inactive”.

`N#Cc1c(O)c2c(-c3ccc(-c4ccccc4O)cc3)csc2[nH]c1=O`: the Potency entry in [1] is “inactive”.

Regarding `C[C@@]12O[C@@H](C[C@]1(O)CO)n1c3ccccc3c3c4c(c5c6ccccc6n2c5c31)CNC4=O`, the Potency in [2] was 5.9 µM (active); in assay [9] it was 0.209 µM (active); in assay [1], 0.0296 µM (active).

Regarding `Cc1cccc(-c2[nH]ncc2-c2ccc3ncccc3n2)n1`, in assay [1], the Potency result is “inactive”.

On to `CN(NC(=O)CC(=O)NN(C)C(=S)c1ccccc1)C(=S)c1ccccc1`, for which the Potency entry in assay [1] was “inactive”.

Consider `C1=CCOCc2cc(ccc2OCCN2CCCC2)Nc2nccc(n2)-c2cccc(c2)OCC1`, for which, in assay [3], the remaining parasite growth % (stronger effect = lower value) came out at 105%. Besides, in assay [4], the activity, percent of control was found to be 107%. Besides, the remaining proliferation (% of control), lower = more inhibition in assay [5] was 115%. For the same molecule, the Potency is 3.72 µM (active) in assay [9] and 2.64 µM (active) in [1].

On to `Cc1nc2cnc3ccc(C#Cc4cccnc4)cc3c2n1-c1ccc(C(C)(C)C#N)cc1`, for which the Potency in assay [2] was 5.9 µM (active); in assay [9], 1.87 µM (active); in assay [1] it was 0.132 µM (active).

In the case of `C=CCON=C(C[C@H]1O[C@@H]2O[C@]3(C)CC[C@@H]4[C@H](C)CC[C@@H]([C@H]1C)[C@@]24OO3)[C@H]1O[C@@H]2O[C@]3(C)CC[C@H]4[C@H](C)CC[C@@H]([C@@H]1C)[C@@]24OO3`, the Potency in assay [2] is 0.0083 µM (active); in [9], 0.0166 µM (active); in [1] it was 0.235 µM (active). In [3], the remaining parasite growth % (stronger effect = lower value) was -1.46%. In [4], the activity, percent of control is 0.0103%. Besides, the remaining proliferation (% of control), lower = more inhibition in assay [5] came to 0.0213%. In assay [6], this molecule registered a parasite growth, % of DMSO control of 21.6%. Also, the parasite growth remaining, % of DMSO control (lower = more inhibition) in assay [7] is 7.38%. The molecule further showed a growth, % of control in assay [8] of 64.2%. In addition, in assay [10], the cell viability, % of control (lower = more cytotoxic) was 19.7%.

On to `CCOc1ccc(Cc2cc([C@@H]3O[C@H](CO)[C@@H](O)[C@H](O)[C@@H]3O)ccc2Cl)cc1`, for which the Potency entry in assay [1] is “inactive”.

With `CC(C)(C)C(=O)Oc1ccc2c(c1)nc(NC(=O)c1cccc([N+](=O)[O-])c1)n2CCCO`, in assay [1], the Potency entry is “inactive”.

With `CC[C@@H](C(N)=O)N1CCCC1=O`, the max response in assay [2] is 27.6% (inactive). In [6], this molecule came in with a parasite growth, % of DMSO control of 69.9%. Also, the parasite growth remaining, % of DMSO control (lower = more inhibition) in [7] stood at 90.5%. Further, the parasite growth, % of control (lower = inhibition) in [11] turned out to be 46.9%. This molecule yielded a growth, % of control in [8] of 78.5%. Moreover, in assay [10], the cell viability, % of control (lower = more cytotoxic) stood at 211%.

In the case of `COC(=O)[C@@H](N)CCCN=C(N)N[N+](=O)[O-]`, in assay [2], the max response is 6.28% (inactive). In [6], this molecule registered a parasite growth, % of DMSO control of 91.3%. In [7], the parasite growth remaining, % of DMSO control (lower = more inhibition) amounted to 94.8%. In assay [11], this molecule yielded a parasite growth, % of control (lower = inhibition) of 82%. Besides, the growth, % of control in assay [8] came to 92.1%. Further, the cell viability, % of control (lower = more cytotoxic) in assay [10] was found to be 113%.

`O=C(Nc1ccncc1)C(=O)c1cn(Cc2ccc(Cl)cc2)c2ccccc12` returned a parasite growth, % of DMSO control in assay [6] of 91%. Moreover, the parasite growth remaining, % of DMSO control (lower = more inhibition) in assay [7] was 85.2%. For the same molecule, in assay [11], the parasite growth, % of control (lower = inhibition) came out at 81.4%. The growth, % of control in [8] turned out to be 78.4%. For the same molecule, the cell viability, % of control (lower = more cytotoxic) in assay [10] is 73.9%.

As for `NC1=NC(=O)N2CC12` (stereo unspecified), the max response in [2] is -4.05% (inactive). In [6], this molecule displayed a parasite growth, % of DMSO control of 49.2%. Moreover, the parasite growth remaining, % of DMSO control (lower = more inhibition) in [7] was 93.9%. The growth, % of control in assay [8] turned out to be 68.6%. For the same molecule, in assay [10], the cell viability, % of control (lower = more cytotoxic) worked out at 8.27%.

`COCCn1c2c([n+](Cc3cnccn3)c1C)C(=O)c1ccccc1C2=O`: the Potency in assay [2] is 0.372 µM (active); in assay [1] it was 0.0037 µM (active).
